# Sampled rows, rich in hits. Any-hit rate of the full collection: about 3%.
# IP6K1 inh: inhibitors of human IP6K1; IP6K1 kinase, ADP-Glo luminescence, 2 h; active compounds read low; activity change, % (series mostly up to about 58 µM); 140,000 compounds, 0.81% hits; in the data active means activity change below about -25%; further: on the % scale 0 is the no-effect control and ±100 the full control effect
# Target sequence (Q92551 whole entry, looked up): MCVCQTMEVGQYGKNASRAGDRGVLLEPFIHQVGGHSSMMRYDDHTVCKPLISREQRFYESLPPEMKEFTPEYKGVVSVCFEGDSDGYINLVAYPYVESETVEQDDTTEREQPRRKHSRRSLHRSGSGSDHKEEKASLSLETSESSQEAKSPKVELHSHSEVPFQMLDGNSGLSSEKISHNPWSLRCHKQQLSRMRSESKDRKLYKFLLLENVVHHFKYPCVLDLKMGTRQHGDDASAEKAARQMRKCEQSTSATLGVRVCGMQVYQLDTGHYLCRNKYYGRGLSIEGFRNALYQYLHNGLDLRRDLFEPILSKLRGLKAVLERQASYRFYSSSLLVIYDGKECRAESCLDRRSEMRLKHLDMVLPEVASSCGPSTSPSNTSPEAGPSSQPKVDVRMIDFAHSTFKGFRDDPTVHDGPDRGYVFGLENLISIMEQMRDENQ
#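 ADP-Glo luminescence measures ADP made by human IP6K1 during a 2 h RT reaction with ATP/IP6 (mix at 1.3 mM/130 uM); top library doses 57.5 and 19.1 uM final.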
# HEK293 viab: cell viability loss counter-screen; HEK-293-SNCA-luc viability, GF-AFC fluorescence, 24 h; Potency, µM (highest dose often 57.1 µM), for the others: at the highest dose activity change, negative = cytotoxicity, usual class: cytotoxic; 150,000 compounds, 0.12% hits; AID 1671193;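 further: potency means the concentration at half of the fitted maximal effect; 0% = DMSO-treated cells and -100% = medium-only wells without cells; nearly all actives have a fitted effect of over 30% in size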
#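 HEK-293-SNCA-luc cells (1500/well) plated 24 h, then exposed 24 h to a dilution series; GF-AFC added 30 min at 37C, fluorescence 405/540 nm; normalised to medium-only and DMSO wells, Hill fit.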
# SNCA expr inhib: reduces expression of the alpha-synuclein gene | HEK-293 SNCA-luciferase knock-in, luminescence, 24 h | Potency, µM (series often up to 57.2 µM), inactives show at the highest dose activity change, negative = inhibition, hits mostly inhibitors | 140,000 compounds, 0.17% hits | AID 1671194;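 further: potency means the concentration at half of the fitted maximal effect; plate controls were DMSO cells for no effect and cell-free wells for full effect; nearly all actives have a fitted effect of over 45% in size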
# KDM5B inh: blocks human KDM5B histone demethylase activity | KDM5B demethylase, FDH-coupled NADH fluorescence (FDH is formaldehyde dehydrogenase) | Q9UGL1 | 220,000 compounds, 2.6% hits | Potency, µM (doses to about 57.7 µM), most hits filed as inhibitors | AID 1347165; further: potency means the concentration at half of the fitted maximal effect; 0% is about no effect; nearly all actives have a fitted effect of over 70% in size
#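 Here, H3K4me3 peptide (12.5 µM in substrate mix) is demethylated by KDM5BΔAP, 200 nM final, after 10 min compound exposure. Formaldehyde product is coupled through FDH (0.25 U/mL in mix) to NADH fluorescence; 30-min ΔRFU feeds dose-response curves.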
# The depositor's hits bear a star; i = inactive; u = inconclusive; x = no result shown; ! = not active in a repeat; [ ] = dose if it differs, or a comment. Unless noted, the call rests on the fitted dose curve; in most records, active means well fitted curve in the direction sought with a large enough effect; inconclusive means small, poorly fitted or top-dose-only effect, or another doubt; inactive means no such curve, though single readings can be large; an effect the other way counts as inactive or inconclusive.
SMILES,IP6K1 inh,HEK293 viab,SNCA expr inhib,KDM5B inh
Cc1ccc(C(=O)NCc2nnc3c(-c4nc(C5CC5)no4)cccn23)cc1F,7,-9%,-26%,u
Cc1noc(C)c1[S+](=O)([O-])N1CCC2(CC1)CC(c1cccc(C(F)(F)F)c1)=NO2,29,x,x,x
COc1ccc2c(c1)cc(C(=O)N1Cc3[nH]cnc3CC1C(=O)O)n2C (stereo unspecified),-2,1%,-1%,18µM*
Cc1noc(-c2cccn3c(CNC(=O)c4cccc(Cl)c4)nnc23)n1,2,-2%,-19%,14µM*
Cn1nccc1OCc1cn2c(=O)n(C)cc(-c3cccc(OCc4ccccc4)c3)c2n1,-4,u,u,40µM*
CCOC(=O)[C@H]1C[C@]2(CCCCN(C)C2=O)N(C(=O)c2ccccc2)[C@H]1c1ccco1,-10,x,x,x
COC[C@@H]1CN(Cc2cccc(C#N)c2)C[C@H]1c1ccccn1,8,-1%,u,i
COc1ccccc1-n1nc(-c2c(C)nc3scc(CC(=O)NCc4ccco4)n3c2=O)cc1C,19,-1%,0%,28µM*
CCOC(=O)c1ccc(NC(=O)N2CCc3c(nc4cc[nH]n4c3=O)C2)cc1,1,9%,6%,22µM*
Cc1ccc(C(=O)N2CCN(c3cc(-c4ccccc4)[nH]n3)CC2)cc1F,3,-7%,18%,i
Cc1noc2c(-c3cccc(O)c3)cc(-c3cccs3)nc12,-20,-8%[87.6 µM],-11%[87.6 µM],13µM*
O=C(Nc1ccc(F)cc1)c1ccc(Cn2ccn3nc4c(c3c2=O)CCCC4)cc1,0,9%,-2%,u
O=C(NCc1ccccn1)c1ccc2c(c1)n(Cc1cccc(F)c1)c(=O)c1ccnn12,4,11%,16%,25µM*
CC(C)C[C@H](NC(=O)[C@H](CCc1ccccc1)NC(=O)CN1CCOCC1)C(=O)N[C@@H](Cc1ccccc1)C(=O)N[C@@H](CC(C)C)C(=O)[C@@]1(C)CO1,-1,u,0.12µM*!,x
Cc1cccc(-c2nc3ccc(C(=O)NCC(C)C)cc3o2)n1,-2,6%[87.6 µM],u,x
COc1ccc(Cl)cc1-c1ncc2c(n1)OCCN(Cc1ccc(F)cc1F)C2=O,2,-9%[87.6 µM],17%[87.6 µM],35µM*
CC(C)(C)c1ccc(C(=O)Nc2nc3c(s2)C[C@@H]2[C@](C)(CO)[C@H](O)CC[C@@]2(C)[C@@H]3CC(=O)NCc2ccco2)cc1,-16,-17%,-28%,18µM*
COc1ccc2nc([C@H]3CCN(C4CCCCC4)C3)[nH]c2c1,2,-7%[87.6 µM],-1%[87.6 µM],28µM*
Cc1ccc(CNC(=O)c2c(C)noc2-c2ccc3c(c2)OCO3)o1,-11,6%,-16%,25µM*
COc1cc([N+](=O)[O-])ccc1NC(=O)c1nc2ccccc2n(C)c1=O,17,6%,18%,i
Fc1cccc(Cc2noc(-c3nc(-c4ccccc4)no3)n2)c1,-6,11%,60%,i
COc1ccccc1Nc1ccnc(N2CCN(C(=O)c3ccc(Cl)nc3)CC2)n1,11,0%,-12%,x
COCCNc1ccc(-c2noc([C@@H]3CCCN3Cc3ccncc3)n2)cn1,10,-2%[87.6 µM],76%[87.6 µM],28µM*
COc1ccccc1-c1ccnc(-n2ncc(C(=O)NCCc3cccnc3)c2C2CC2)n1,-6,1%,90%,32µM*
O=C(CCNc1cnc2cnccn12)NCc1ccc(F)c(Cl)c1,14,31%,37%,25µM*
SMILES,IP6K1 inh,HEK293 viab,SNCA expr inhib,KDM5B inh
O=C(c1ccncc1)N1CCCN(c2ccnc3ccnn23)CC1,-24,0%[87.6 µM],13%[87.6 µM],x
COc1nc2nc(CCc3ccccc3)n(C)c2cc1-c1ccc(CO)cc1,-2,-20%[87.6 µM],7%[87.6 µM],35µM*
CC(=O)Nc1cccc(C(=O)NCc2nnc3ccc(-c4ccccc4)nn23)c1,0,-2%,-1%,32µM*
CCn1ccc(C(=O)NCc2cccnc2N(C)CCc2ccccn2)n1,5,-11%,-11%,28µM*
Cc1ccccc1-c1nc2cnccn2c1NCCC(=O)N(C)Cc1ccccc1,6,22%,-16%,28µM*
Cc1cccc(Nc2nc(N[C@@H]3CCCC[C@H]3N)ncc2C(N)=O)c1,x,-5%,-17%,x
O=[S+]([O-])(c1ccc(Cl)cc1)c1nnn2c1nc(NC1CC1)c1ccccc12,11,-1%,6%,i
CC1(CCCCc2ccccc2)COc2ccc(C(=O)NCc3cccnc3)cc2N1 (stereo unspecified),-1,9%[87.6 µM],-16%[87.6 µM],28µM*
CCc1ccccc1-n1nc(-c2c(C)nc3scc(CC(=O)NCc4ccccc4)n3c2=O)cc1C,4,2%,9%,u
CC1(CNCc2ccccc2)COc2ccc(C(=O)NCc3ccncc3)cc2N1 (stereo unspecified),-11,-16%[87.6 µM],-4%[87.6 µM],u
COc1ccc(-c2noc([C@@H](C)NC(=O)c3nc4ccccc4[nH]3)c2C(=O)O)cc1,1,2%,-12%,28µM*
Cn1c(-c2ccc(CN3CCc4[nH]cnc4C3C(=O)O)o2)nc2ccccc21 (stereo unspecified),27,-18%,84%,28µM*
COCC(=O)N[C@@H]1CN(Cc2ccncc2)C[C@H]1CN(C)C,2,6%,-9%,25µM*
COc1cc2c(cc1OC)C(C[C@H]1CN(C(=O)c3ccc4c(c3)OCO4)CC[C@H]1CC(=O)O)=NCC2,8,4%,4%,32µM*
COc1cccc(CN2CCNc3cnc(OCc4cccnc4)cc3C2)c1,-13,-9%[87.6 µM],-2%[87.6 µM],35µM*
Cc1c(-c2ccc(F)cc2)[nH]c2ccc(CNC(=O)c3n[nH]c4c3CCCC4)cc12,-22,u,-26%,10µM*
CC1(COc2cccnc2)COc2ccc(C(=O)NCc3ccc(F)cc3)cc2N1 (stereo unspecified),8,u,u,32µM*
CN(C)c1cccc(C(=O)NC2CCN(c3cnn(C)c(=O)c3)CC2)c1,16,4%,218%,25µM*
COc1cc(OC)c(-c2c(-c3ccccc3)ncn2CCF)cc1OC,3,0%,-5%,25µM*
COc1ccccc1-c1ccc(CN2CCCCC2C(=O)NC(C)C)cc1 (stereo unspecified),11,x,x,x
Cc1ccccc1-n1cc(-c2ccnc(NC3CCN(C)CC3)n2)cn1,11,6%,-3%,28µM*
Cc1ccc(CN2CC[C@@H]3[C@H]2C(=O)NC[C@H](CCC(=O)N2CCN(c4ccccn4)CC2)N3C)cc1,4,4%,19%,32µM*
CCOc1cccn2c(=O)c(-c3cc(C)n(-c4ccc(Cl)cc4)n3)c(C)nc12,3,-4%,-16%,u
CCCCNC(=O)CN1C(=O)COc2ccc(S(=O)(=O)N3CCCC3)cc21,-7,-19%,-3%,i
Cc1ccccc1-n1nc(C)c(CCC(=O)NCC(C)C)c1Oc1cccc(F)c1,18,2%,-26%,22µM*
SMILES,IP6K1 inh,HEK293 viab,SNCA expr inhib,KDM5B inh
O=C(NCc1ccccc1)c1nc2cccnc2n(CCc2ccccc2)c1=O,-22,4%[12.5 µM],u,x
Cc1onc(C(=O)NCc2ccc3[nH]c(-c4ccc(F)cc4)c(C)c3c2)c1CO,-3,-21%,0%,u
C=CCCC(CN1CCCOCC1)Oc1ccc(C#N)cn1 (stereo unspecified),17,0%,-23%,i
O=C(C1CCCN([S+](=O)([O-])c2cccs2)C1)N1CCCC(c2nc3ncccc3[nH]2)C1 (stereo unspecified),-11,0%,1%,x
O=C(NCc1cccs1)C1CCCCN1Cc1ccc(-c2cccs2)cc1 (stereo unspecified),-1,-13%,u,x
O=C(NCc1csc(-c2cnccn2)n1)[C@H]1CCC[C@H](O)C1,14,-2%,25%,28µM*
